Screening data as filed in PubChem.
Autofluor counter – flagged as autofluorescent in microsphere protease counterscreen. fluorescence intensity (no concentration beside the values). compound autofluorescence counterscreen, microsphere flow cytometry; active compounds read high. 360,000 tested, 3.1% active. AID 624483; in the data active = fluorescence intensity above about 16000; inconclusive = no clear call, values can overlap the other calls
BoNT F protease – BoNT F light chain protease inhibition. 360,000 tested, 0.22% active. Multiplex microsphere protease cleavage assay, flow cytometry. inhibition, % at 10 µM; in the data active = inhibition above about 35%, passing the limit was not always enough; inconclusive = no clear call, values can overlap the other calls
MazF activator – increases E. coli MazEF RNase cleavage of RNA; P0AE70; FAM/BHQ RNA-DNA oligo cleavage fluorescence, 5 h; activation, % at 20 µM; 350,000 tested, 0.32% active; AID 504720; in the data active = activation above about 50%
BoNT A protease – BoNT A light chain protease inhibition | inhibition, % at 10 µM | multiplex microsphere protease substrate cleavage, flow cytometry | 360,000 tested, 0.17% active | AID 588499
VHR inh abs – inhibitors of human VHR1 phosphatase (DUSP3) | inhibition, % at 13.3 µM | P51452 | recombinant VHR phosphatase, pNPP absorbance | 290,000 tested, 0.52% active; in the data active = inhibition above about 50%
Anthrax LF prot – anthrax lethal factor protease inhibition | P15917 | multiplex microsphere protease cleavage assay, LF | inhibition, % at 10 µM | 360,000 tested, 0.12% active
Hits are given with their value; i = inactive; ? = inconclusive; nt = no result shown; + = active, no number; ! = a repeat was not active. Most compounds without a hit are left out; they make up all but 4% or so of the library. Rule as the data show it, unless noted: active = inhibition above about 30%; inconclusive = no clear call, values can overlap the other calls; inactive = below that.

SMILES	Autofluor counter	BoNT F protease	MazF activator	BoNT A protease	VHR inh abs	Anthrax LF prot
CN(CC(=O)NC1CCCCC1)S(=O)(=O)c1ccc(Cl)cc1	i	i	i	i	i	i
COc1ccc(NC2=C(C(C)=O)C(c3ccc(N(C)C)cc3)C(C(C)=O)C(C)(O)C2)cc1 (centres undefined)	i	i	i	i	i	i
O=c1cc(O)nc(SCc2ccccc2)n1-c1ccccc1	24058!	i	i	i	i	i
Cc1c(N=Cc2ccc(Br)s2)cccc1[N+](=O)[O-]	23875	i	i	i	i	i
Cc1cc(C)nc(Nc2n[nH]c(COc3ccc4ccccc4c3)n2)n1	22079	i	i	i	i	i
COc1c2ccc(C(=O)NCc3cc(C(F)(F)F)cc(C(F)(F)F)c3)cc2nn1C	i	i	i	i	i	i
CN(CCO)c1nc2c(c(=O)n(Cc3ccc(Cl)cc3)c(=O)n2C)n1C	i	?	i	i	i	i
O=C(CCCN1C(=O)/C(=C\c2cccs2)SC1=S)Nc1cccnc1	i	i	i	i	i	i
O=C(NCCc1ccccc1)c1ccc2nc3cc(Cl)ccc3c(=O)n2c1	i	i	i	i	i	i
COc1ccc2[nH]c(C(=O)O)c(NS(=O)(=O)c3ccc(OC)c(OC)c3)c2c1	i	i	i	i	i	i
COc1ccc(Cn2c3nc4ccccc4nc3c3c(=O)n(Cc4ccco4)c(C)nc32)cc1	nt	nt	nt	nt	91.2	nt
O=C(CSc1ncccc1-c1nc2ccccc2[nH]1)NC1CC1	i	i	i	i	i	i
CCN1CCN(C(=O)CN2C(=O)COc3ccc(S(=O)(=O)N4CCOCC4)cc32)CC1	i	i	i	i	56.8	i
COC(=O)c1ccc(NC(=O)c2ccc(CN3CCOCC3)cc2)cc1	16430	i	i	i	i	i
CCOC(=O)c1c(NC(=O)COC(=O)CNC(=O)c2ccco2)sc(C)c1C	i	i	i	i	i	i
Cc1cc(=O)oc2cc(OCC(=O)N3CCOCC3)ccc12	i	i	i	i	i	i
CN(C)CCNc1nc(-c2ccco2)c2c(c1C#N)CC(C)(C)OC2	24132	i	i	i	i	i
CCOC(=O)/C(C#N)=N\Nc1cc(Cl)ccc1OC	i	i	326	i	i	i
Cc1c(C(=O)N(CC(C)C)c2c(N)n(Cc3ccccc3)c(=O)[nH]c2=O)sc2nc3n(c(=O)c12)CCC3	?	i	i	i	nt	32
CCc1[nH]c(=S)c(C#N)c2c1CCCC2	i	i	i	i	i	i
C/C=C(\C)CN1CCN(c2ccccc2F)CC1	23234	i	i	i	i	i
O=C(N/N=C/c1ccc(OC(=O)c2ccc3c(c2)OCO3)cc1)c1cncc(Br)c1	i	i	i	i	50.8	i
O=c1ccnc(SCn2nnc3ccccc3c2=O)[nH]1	21117	i	i	i	i	i
Cc1cc(C(=O)N2CCCC2C(=O)O)c(C)o1 (centres undefined)	22740	i	i	i	i	i
N#CC1CC(c2ccc([N+](=O)[O-])cc2)=NN1c1ccc([N+](=O)[O-])cc1 (centres undefined)	i	i	563	i	i	i
SMILES	Autofluor counter	BoNT F protease	MazF activator	BoNT A protease	VHR inh abs	Anthrax LF prot
CCOc1cc(C2c3c(n[nH]c3C)C(=O)N2c2ccc(C)cc2)ccc1O (centres undefined)	23172	i	i	i	i	i
CC(C(=O)NCc1cccnc1)c1ccc([N+](=O)[O-])cc1 (centres undefined)	i	i	i	i	52	i
COc1ccc(-c2ccc(C#N)c(OC)n2)cc1	i	i	i	i	i	i
CC(Sc1ncnc2sccc12)C(=O)Nc1ccc(S(N)(=O)=O)cc1 (centres undefined)	i	i	i	i	nt	i
COc1ccc(S(=O)(=O)NCCC(C)C)cc1C	23019	i	i	i	i	i
CC1(NC(=O)N2CCCCC2)CCS(=O)(=O)C1 (centres undefined)	22585	i	i	i	i	i
CCCN1CN(Cc2ccco2)c2nc3ccccc3n2C1	18478	i	i	?	i	i
O=C(Nc1ccc2c(c1)OCO2)C1COc2ccccc2O1 (centres undefined)	i	i	i	i	i	i
CCc1cc(OCCN2C(=O)NC(C)(C)C2=O)ccc1Cl	20493	i	i	i	i	i
Cc1ccc(C(=O)NC2CCCCCCC2)c(Cl)c1	i	i	i	i	i	i
CCC1C(=O)N=C(SCC(=O)Nc2cccc3ccccc23)NC1=O (centres undefined)	i	i	i	i	i	i
COc1ccccc1N1CCN(/N=C/c2cccc(Cl)c2)CC1	nt	nt	i	nt	i	nt
O=C(/C=C/c1cccc(F)c1)N1CCN(c2ccccn2)CC1	i	i	i	i	i	i
COc1cc(C(=O)NCCSc2ccc(Cl)cc2)cc(OC)c1OC	i	i	i	i	i	i
O=C1CCC(=O)N1OCCCOc1ccccc1	17200	i	i	i	i	i
CC1(C)Cc2nc3nc(SCC(=O)NCCc4ccccc4)n(-c4ccccc4)c(=O)c3cc2CO1	16362	i	i	i	i	i
CCn1c(/C=C/c2c[nH]c3ccccc23)nc2ccccc2c1=O	i	i	i	i	i	i
COc1ccc(C2=NN(C(=O)c3cccc([N+](=O)[O-])c3)C(c3cccc([N+](=O)[O-])c3)C2)cc1 (centres undefined)	19134	i	i	i	i	i
CCOC(=O)c1ccc(NC(=O)CSc2nnnn2C2CCCCC2)cc1	i	i	i	i	i	i
COc1ccc(-n2c(=O)c3c4c(sc3n3cnnc23)CC(C)CC4)cc1 (centres undefined)	i	i	i	i	nt	i
Cc1ccc2c(C(=O)CN3CCCCC3CCO)c(C)[nH]c2c1 (centres undefined)	i	i	i	i	i	i
Cc1ccc(-c2nnc(Nc3ccccc3)c3ccccc23)cc1S(=O)(=O)NCC1CCCO1 (centres undefined)	21430	i	i	i	i	i
Cc1ccc2nc3c(cc(C(=O)NC4CCCC4)c(=N)n3C3CCCCC3)c(=O)n2c1	i	i	i	i	57.6	i
COc1ccc(C(CC(=O)O)NC(C)=O)cc1OC (centres undefined)	i	i	i	i	i	i
CCN(CC)C(=O)c1ccc(NC(=O)Cn2nc(C)c3ccccc3c2=O)cc1	22310	i	i	?	i	i
SMILES	Autofluor counter	BoNT F protease	MazF activator	BoNT A protease	VHR inh abs	Anthrax LF prot
COc1ccc(-n2c(NN)nc3sc4c(c3c2=O)CCCC4)cc1	i	i	i	i	i	i
S=c1nc(C2CCCCC2)[nH][nH]1	17098	i	i	i	i	i
COCCCNC(=S)Nc1ccc2c(c1)OCCO2	i	i	i	i	i	i
CC(NC(=O)c1ccc(Cn2cc([N+](=O)[O-])cn2)cc1)c1ccccc1 (centres undefined)	i	i	i	i	i	i
CCc1ccc(-c2cc(C)no2)cc1S(=O)(=O)N1CCOc2ccccc21	i	i	i	i	i	i
CC1(C)CC(=O)C(C(O)c2cccc([N+](=O)[O-])c2)C(C)(C)N1 (centres undefined)	i	i	i	i	51.3	i
